Results reported in PubChem BioAssay (NCATS).
Inconclusive results are not listed. Values without a mark were called inactive.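 How the source made its calls, unless noted: active means compounds whose dose-response curve shows a full or clear partial loss of cell viability, called from curve shape rather than a numeric limit; inconclusive means weak partial curves or an effect only at the top dose; inactive means no dose-dependent loss of viability.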

test: Cell Viability - Hek293 (AID 427); conditions: qHTS;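 further: cells exposed to compound for 40 hours at 37 °C before reading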
Outline: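 HEK293 cells in complete medium were exposed to compound for 40 hr at 37 °C, then cellular ATP was read by CellTiter-Glo luminescence. Data were normalized to DMSO (basal) and 100 uM tamoxifen (100% inhibition), and AC50 came from Hill fits.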
Potency means the concentration at half of the fitted maximal effect.

| SMILES | Potency |
| --- | --- |
| Cc1cc(C)c(N)cc1C | > 92 µM |
| Cc1cccc2ccccc12 | > 92 µM |
| C=C(C)C(=O)OCC(C)C | > 92 µM |
| O=Cc1ccc(C(=O)O)cc1 | > 92 µM |
| CCOc1cc(OCC)c(C(C)=O)cc1OCC | > 92 µM |
| CCCCC(CC)CNCC(CC)CCCC (stereo not drawn) | > 92 µM |
| C=CCOC(=O)COCCC(C)C | > 92 µM |
| ICCc1ccccc1 | > 92 µM |
| Cc1ccccc1C(N)=O | > 92 µM |
| CNC(=O)c1ccccc1 | > 92 µM |
| ClCCl | > 92 µM |
| CCOc1ccc(NC(C)=O)cc1N | > 92 µM |
| Nc1ccc(F)cc1F | > 92 µM |
| CC(=O)c1ccc([N+](=O)[O-])cc1 | > 92 µM |
| CCCCN(CCO)CCCC | > 92 µM |
| BrC(Br)C(Br)Br | > 92 µM |
| Nc1nc(CC(=O)O)cs1 | > 92 µM |
| O=[N+]([O-])c1cc(C(F)(F)F)ccc1Cl | > 92 µM |
| Cc1ccc(C(C)(C)C)cc1 | > 92 µM |
| CC(C)=CCl | > 92 µM |

| SMILES | Potency |
| --- | --- |
| O=Cc1ccc(Cl)cc1 | > 92 µM |
| NC(=O)c1cccc([N+](=O)[O-])c1 | > 92 µM |
| C=CCn1c(=O)n(CC=C)c(=O)n(CC=C)c1=O | > 92 µM |
| Cc1cc(C)cc([N+](=O)[O-])c1 | > 92 µM |
| CC(=O)OC(C)C | > 92 µM |
| CCC(=O)/C=C/C1C(C)=CCCC1(C)C (stereo not drawn) | > 92 µM |
| CC(=O)CCc1ccccc1 | > 92 µM |
| CCCCOCCOCCOCCCC | > 92 µM |
| Cc1cc(C(=O)O)ccc1[N+](=O)[O-] | > 92 µM |
| Cc1cccc(C)c1O | > 92 µM |
| O=c1[nH][nH]c(=O)c2cc([N+](=O)[O-])ccc12 | > 92 µM |
| CC(C)CCOC(=O)/C=C/c1ccccc1 | > 92 µM |
| NC(=O)CCCCC(N)=O | > 92 µM |
| ON=C1CCCCC1 | > 92 µM |
| CC(=O)Nc1ccccc1C | > 92 µM |
| COC(=O)CS | > 92 µM |
| Cc1ccc2cccnc2c1 | > 92 µM |
| Cc1cccc([N+](=O)[O-])c1C(=O)O | > 92 µM |
| CCOc1cccc(N)c1 | > 92 µM |

test: Cell Viability - HepG2 (AID 433; calls by dose curve;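 further: potency for ATP loss meaning cytotoxicity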); conditions: qHTS
Outline: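 Read-out is luciferase-based quantitation of cellular ATP as a measure of viable HepG2 cells after 40 h treatment at 37 °C. Signal decrease is scaled between DMSO-only and 100 uM tamoxifen controls, with AC50 fitted by the Hill equation.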

| SMILES | Potency |
| --- | --- |
| Cc1cc(C)c(N)cc1C | > 92 µM |
| Cc1cccc2ccccc12 | > 92 µM |
| C=C(C)C(=O)OCC(C)C | > 92 µM |
| O=Cc1ccc(C(=O)O)cc1 | > 92 µM |
| CCOc1cc(OCC)c(C(C)=O)cc1OCC | > 92 µM |
| CCCCC(CC)CNCC(CC)CCCC (stereo not drawn) | > 92 µM |
| C=CCOC(=O)COCCC(C)C | > 92 µM |
| ICCc1ccccc1 | > 92 µM |
| Cc1ccccc1C(N)=O | > 92 µM |
| CNC(=O)c1ccccc1 | > 92 µM |
| ClCCl | > 92 µM |
| CCOc1ccc(NC(C)=O)cc1N | > 92 µM |
| Nc1ccc(F)cc1F | > 92 µM |
| CC(=O)c1ccc([N+](=O)[O-])cc1 | > 92 µM |
| CCCCN(CCO)CCCC | > 92 µM |
| BrC(Br)C(Br)Br | > 92 µM |
| Nc1nc(CC(=O)O)cs1 | > 92 µM |
| O=[N+]([O-])c1cc(C(F)(F)F)ccc1Cl | > 92 µM |
| Cc1ccc(C(C)(C)C)cc1 | > 92 µM |
| CC(C)=CCl | > 92 µM |

| SMILES | Potency |
| --- | --- |
| O=Cc1ccc(Cl)cc1 | > 92 µM |
| NC(=O)c1cccc([N+](=O)[O-])c1 | > 92 µM |
| C=CCn1c(=O)n(CC=C)c(=O)n(CC=C)c1=O | > 92 µM |
| Cc1cc(C)cc([N+](=O)[O-])c1 | > 92 µM |
| CC(=O)OC(C)C | > 92 µM |
| CCC(=O)/C=C/C1C(C)=CCCC1(C)C (stereo not drawn) | > 92 µM |
| CC(=O)CCc1ccccc1 | > 92 µM |
| CCCCOCCOCCOCCCC | > 92 µM |
| Cc1cc(C(=O)O)ccc1[N+](=O)[O-] | > 92 µM |
| Cc1cccc(C)c1O | > 92 µM |
| O=c1[nH][nH]c(=O)c2cc([N+](=O)[O-])ccc12 | > 92 µM |
| CC(C)CCOC(=O)/C=C/c1ccccc1 | > 92 µM |
| NC(=O)CCCCC(N)=O | > 92 µM |
| ON=C1CCCCC1 | > 92 µM |
| CC(=O)Nc1ccccc1C | > 92 µM |
| COC(=O)CS | > 92 µM |
| Cc1ccc2cccnc2c1 | > 92 µM |
| Cc1cccc([N+](=O)[O-])c1C(=O)O | > 92 µM |
| CCOc1cccc(N)c1 | > 92 µM |
